Measured values taken from article PMC13423814.

Assays:
[1] = biological target: Serine/arginine-rich splicing factor 1 (UniProt Q07955)
Histone H4 = Histone H4 (UniProt P62805)
[2] = biological target: DNA replication licensing factor MCM2 (UniProt P49736)
Peroxiredoxin-1 = Peroxiredoxin-1 (UniProt Q06830)
Sequence of Peroxiredoxin-1 (Q06830 whole entry): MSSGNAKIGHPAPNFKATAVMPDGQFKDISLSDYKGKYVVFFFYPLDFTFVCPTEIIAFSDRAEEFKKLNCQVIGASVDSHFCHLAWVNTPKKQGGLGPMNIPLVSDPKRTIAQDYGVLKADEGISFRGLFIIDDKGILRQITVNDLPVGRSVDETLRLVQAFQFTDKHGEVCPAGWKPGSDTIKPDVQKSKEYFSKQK

Sequence of DNA replication licensing factor MCM2 (P49736 whole entry): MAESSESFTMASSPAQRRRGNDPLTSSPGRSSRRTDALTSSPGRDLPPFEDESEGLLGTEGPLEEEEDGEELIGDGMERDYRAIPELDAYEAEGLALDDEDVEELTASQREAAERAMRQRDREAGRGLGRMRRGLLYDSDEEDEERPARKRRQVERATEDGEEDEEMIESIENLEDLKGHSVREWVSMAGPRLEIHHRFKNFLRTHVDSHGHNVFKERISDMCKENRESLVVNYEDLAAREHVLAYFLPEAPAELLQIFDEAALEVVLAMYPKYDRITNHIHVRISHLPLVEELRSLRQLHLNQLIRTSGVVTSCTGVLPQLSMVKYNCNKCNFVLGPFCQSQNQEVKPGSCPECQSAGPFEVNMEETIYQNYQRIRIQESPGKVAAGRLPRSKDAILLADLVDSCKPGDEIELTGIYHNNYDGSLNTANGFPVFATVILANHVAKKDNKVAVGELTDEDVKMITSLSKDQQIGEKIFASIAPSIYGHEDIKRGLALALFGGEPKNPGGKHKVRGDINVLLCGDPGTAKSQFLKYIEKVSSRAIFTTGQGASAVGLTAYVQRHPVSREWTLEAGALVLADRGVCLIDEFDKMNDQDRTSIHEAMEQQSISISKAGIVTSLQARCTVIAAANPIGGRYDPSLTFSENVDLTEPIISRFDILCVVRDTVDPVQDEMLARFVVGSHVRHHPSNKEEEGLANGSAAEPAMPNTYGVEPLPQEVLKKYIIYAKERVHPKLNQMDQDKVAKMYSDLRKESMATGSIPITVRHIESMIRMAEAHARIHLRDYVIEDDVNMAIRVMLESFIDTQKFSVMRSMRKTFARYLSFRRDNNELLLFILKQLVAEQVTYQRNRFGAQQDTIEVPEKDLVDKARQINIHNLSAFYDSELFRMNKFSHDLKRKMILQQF
Sequence of Serine/arginine-rich splicing factor 1 (Q07955 whole entry): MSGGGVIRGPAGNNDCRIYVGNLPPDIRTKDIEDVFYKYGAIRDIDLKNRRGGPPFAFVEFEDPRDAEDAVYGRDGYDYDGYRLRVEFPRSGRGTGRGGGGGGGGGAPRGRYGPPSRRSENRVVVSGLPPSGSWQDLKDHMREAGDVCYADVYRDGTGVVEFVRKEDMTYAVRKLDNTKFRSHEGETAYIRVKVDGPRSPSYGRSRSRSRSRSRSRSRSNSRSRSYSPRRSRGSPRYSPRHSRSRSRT

Substance: RNA-binding motif protein, X chromosome, P38159
- listed as a hit [1]: yes

Substance: Prelamin-A/C, P02545
- listed as a hit (Histone H4): yes

Substance: DNA replication licensing factor MCM3, P25205
- listed as a hit [2]: yes

Substance: Putative keratin-87 protein, A6NCN2
- listed as a hit (Peroxiredoxin-1): yes
